We go through 5 compounds from PubChem BioAssay (EPA / NIEHS).

Calls of active or inactive are those of the source. How the source made its calls: active means hit-call score of the fitted dose curve at least 0.9, where 1 is the maximum; inactive means score below 0.9.

Read-out in assay [1]: Transforming growth factor beta 1 (TGFb1), TGFB1 (gene 7040)
Kind of assay: BSK_KF3CT_TGFb1: BioMAP Diversity Plus: KF3CT Assay for Transforming growth factor beta 1 (TGFb1) Biomarker Activity (AID 2283072). Particulars: primary human keratinocytes with fibroblasts; actives raise or lower the signal. A digest of the protocol:
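ELISA quantifies TGF-b1 at 24 h post-dose in a primary human skin co-culture of keratinocytes and fibroblasts, with gain or loss judged against DMSO. Parallel SRB total-protein staining flags overt cytotoxicity.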

Read-out in assay [2]: C-C motif chemokine 2 (Homo sapiens) (UniProt P13500)
Briefly: BSK_KF3CT_MCP1: BioMAP Diversity Plus: KF3CT Assay for Monocyte Chemoattractant Protein 1 (MCP1/CCL2) Biomarker Activity (AID 2283073). As to conditions: primary human keratinocytes with fibroblasts; actives raise or lower the signal. An outline of the steps:
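Human keratinocyte–foreskin fibroblast co-culture; MCP-1 measured by ELISA 24 h after dosing. Bidirectional fit vs DMSO; cytotoxicity tracked by SRB total protein in parallel cultures.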

Read-out in assay [3]: Matrix Metallopeptidase 9 (MMP9), MMP9 (gene 4318)
Kind of assay: BSK_KF3CT_MMP9: BioMAP Diversity Plus: KF3CT Assay for Matrix Metallopeptidase 9 (MMP9) Biomarker Activity (AID 2283074). Particulars: primary human keratinocytes with fibroblasts; actives raise or lower the signal. A digest of the protocol: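 Values come from bidirectional fitting relative to DMSO of MMP-9 levels, which were measured by ELISA. Measurements were taken 24 h after chemical dosing of a keratinocyte and foreskin fibroblast co-culture.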

Read-out in assay [4]: urokinase plasminogen activator (uPA), PLAU (gene 5328)
Briefly: BSK_KF3CT_uPA: BioMAP Diversity Plus: KF3CT Assay for urokinase plasminogen activator (uPA) Biomarker Activity (AID 2283075). Particulars: primary human keratinocytes with fibroblasts; actives raise or lower the signal. A digest of the protocol: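 Values derive from bidirectional fitting against DMSO controls. Keratinocyte/foreskin fibroblast co-cultures received chemical; 24 h later uPA was detected by ELISA, with SRB total-protein staining in parallel wells for overt cytotoxicity.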

Read-out in assay [5]: CD40, CD40 (gene 958)
Briefly: BSK_LPS_CD40: BioMAP Diversity Plus: LPS Assay for CD40 Biomarker Activity (AID 2283076). As to conditions: primary human HUVEC with PBMC; actives raise or lower the signal. A digest of the protocol: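 HUVEC plus PBMC co-culture stimulated with LPS; CD40 quantified by ELISA 24 h after compound dosing. Fitting was bidirectional relative to DMSO. SRB staining of parallel cultures flagged overt cytotoxicity.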

Read-out in assay [6]: E-selectin (Homo sapiens) (UniProt P16581)
Briefly: BSK_LPS_Eselectin: BioMAP Diversity Plus: LPS Assay for Eselectin Biomarker Activity (AID 2283077). As to conditions: primary human HUVEC with PBMC; actives raise or lower the signal. A digest of the protocol:
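Human umbilical vein endothelial cells co-cultured with PBMC under LPS stimulation; cell-surface E-selectin measured by ELISA 24 h after dosing. Change in either direction versus DMSO, with SRB total-protein staining in parallel cultures for cytotoxicity.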

Read-out in assay [7]: Interleukin-8 (IL8), CXCL8 (gene 3576)
Briefly: BSK_LPS_IL8: BioMAP Diversity Plus: LPS Assay for Interleukin-8 (IL8) Biomarker Activity (AID 2283078). As to conditions: primary human HUVEC with PBMC; actives raise or lower the signal. A digest of the protocol:
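Human umbilical vein endothelial cells co-cultured with PBMC, LPS-stimulated, exposed to compound for 24 h. IL-8 quantified by ELISA; fitted in both directions against DMSO, with SRB total-protein staining of parallel cultures for cytotoxicity.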

Assay [8] can be described thus: BSK_LPS_SRB: Viability Assessment in the BioMAP Diversity Plus: LPS Assay (AID 2283079).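 Further: total protein by sulforhodamine B absorbance as a cytotoxicity measure; measured one day after compound addition; fitted in both directions against DMSO so loss or gain of signal counts.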 Particulars: primary human HUVEC with PBMC. An outline of the steps:
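Co-culture of human umbilical vein endothelial cells and PBMC, read 24 h after dosing. Total protein by 0.1% SRB staining after 10% TCA fixation, absorbance at 560 nm; bidirectional fit against DMSO.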

Read-out in assay [9]: Interleukin-1 alpha (IL1a), IL1A (gene 3552)
Kind of assay: BSK_LPS_IL1a: BioMAP Diversity Plus: LPS Assay for Interleukin-1 alpha (IL1a) Biomarker Activity (AID 2283080). As to conditions: primary human HUVEC with PBMC; actives raise or lower the signal. An outline of the steps: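 Human umbilical vein endothelial cells co-cultured with PBMC and stimulated with LPS; IL-1a measured by ELISA 24 h after dosing. Bidirectional fitting against DMSO; cytotoxicity checked by SRB staining in parallel cultures.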

Read-out in assay [10]: Monocyte Chemoattractant Protein-1 (MCP1), CCL2 (gene 6347)
Kind of assay: BSK_LPS_MCP1: BioMAP Diversity Plus: LPS Assay for Monocyte Chemoattractant Protein-1 (MCP1) Biomarker Activity (AID 2283081). As to conditions: primary human HUVEC with PBMC; actives raise or lower the signal. An outline of the steps: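 Human umbilical vein endothelial cells co-cultured with PBMC, LPS-stimulated; secreted MCP-1 measured by ELISA 24 h after compound addition. Bidirectional curve fitting against DMSO baseline; SRB total-protein staining in parallel cultures for cytotoxicity.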

Assay [11] can be described thus: BSK_LPS_PGE2: BioMAP Diversity Plus: LPS Assay for Prostaglandin E2 (PGE2) Biomarker Activity (AID 2283082). As to conditions: primary human HUVEC with PBMC; actives raise or lower the signal. An outline of the steps: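 PGE2 release measured by ELISA in an LPS-activated co-culture of human umbilical vein endothelial cells and peripheral blood mononuclear cells, read at 24 h post-dosing. DMSO served as baseline for bidirectional curve fitting.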

Read-out in assay [12]: Macrophage colony-stimulating factor (MCSF), CSF1 (gene 1435)
Kind of assay: BSK_LPS_MCSF: BioMAP Diversity Plus: LPS Assay for Macrophage colony-stimulating factor (MCSF) Biomarker Activity (AID 2283083). Particulars: primary human HUVEC with PBMC; actives raise or lower the signal. An outline of the steps:
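HUVEC–PBMC co-culture, M-CSF measured by ELISA 24 h after chemical dosing. Fitted in both directions relative to DMSO as negative control; overt cytotoxicity assessed by SRB total-protein staining in parallel cultures.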

Read-out in assay [13]: Tissue Factor, F3 (gene 2152)
Kind of assay: BSK_LPS_TissueFactor: BioMAP Diversity Plus: LPS Assay for Tissue Factor Biomarker Activity (AID 2283084). As to conditions: primary human HUVEC with PBMC; actives raise or lower the signal. An outline of the steps: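 Human umbilical vein endothelial cells co-cultured with PBMC were dosed with compound. Cell-surface CD142 was measured by ELISA 24 h later. Activity was fitted bidirectionally against DMSO, with SRB total-protein staining in parallel cultures for cytotoxicity.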

Read-out in assay [14]: Tumor necrosis factor (Homo sapiens) (UniProt P01375)
Kind of assay: BSK_LPS_TNFa: BioMAP Diversity Plus: LPS Assay for Tumour Necrosis Factor alpha (TNFa) Biomarker Activity (AID 2283085).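 On AC50: TNFa protein level quantified by ELISA in the co-culture.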 Particulars: primary human HUVEC with PBMC; actives raise or lower the signal. An outline of the steps:
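TNFa was quantified by ELISA in LPS-activated co-cultures of human endothelial cells and PBMC, 24 h post-dosing. Both increases and decreases versus DMSO were fitted.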

Read-out in assay [15]: Vascular cell adhesion molecule 1 (VCAM1), VCAM1 (gene 7412)
Briefly: BSK_LPS_VCAM1: BioMAP Diversity Plus: LPS Assay for Vascular cell adhesion molecule 1 (VCAM1) Biomarker Activity (AID 2283086). Particulars: primary human HUVEC with PBMC; actives raise or lower the signal. An outline of the steps: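 VCAM-1 quantified by ELISA in an LPS-activated co-culture of human endothelial cells and peripheral blood mononuclear cells, read 24 h post-treatment. Fitted in both directions versus DMSO; parallel SRB staining flags overt cytotoxicity.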

Read-out in assay [16]: CD38, CD38 (gene 952)
Kind of assay: BSK_SAg_CD38: BioMAP Diversity Plus: SAg Assay for CD38 Biomarker Activity (AID 2283087). Particulars: primary human HUVEC with PBMC; actives raise or lower the signal. A digest of the protocol:
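CD38 quantified by ELISA (fluorescence) in a superantigen-activated endothelial cell–PBMC co-culture at 24 h post-dose. Activity fitted in both directions relative to DMSO; parallel SRB and Alamar Blue cytotoxicity read-outs.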

Read-out in assay [17]: CD40, CD40 (gene 958)
Kind of assay: BSK_SAg_CD40: BioMAP Diversity Plus: SAg Assay for CD40 Biomarker Activity (AID 2283088). Particulars: primary human HUVEC with PBMC; actives raise or lower the signal. A digest of the protocol:
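HUVEC plus PBMC co-culture, superantigen-activated, with CD40 read by ELISA 24 h after dosing. Curves fitted in both directions against DMSO. Overt cytotoxicity checked by parallel SRB total-protein staining.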

Read-out in assay [18]: CD69, CD69 (gene 969)
Kind of assay: BSK_SAg_CD69: BioMAP Diversity Plus: SAg Assay for CD69 Biomarker Activity (AID 2283089). Particulars: primary human HUVEC with PBMC; actives raise or lower the signal. A digest of the protocol: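 Endothelial/PBMC co-culture; chemical added; 24 h incubation; CD69 ELISA with fluorescence detection; bidirectional fit vs DMSO.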

Read-out in assay [19]: Monocyte Chemoattractant Protein-1 (MCP1), CCL2 (gene 6347)
Briefly: BSK_SAg_MCP1: BioMAP Diversity Plus: SAg Assay for Monocyte Chemoattractant Protein-1 (MCP1) Biomarker Activity (AID 2283090). As to conditions: primary human HUVEC with PBMC; actives raise or lower the signal. A digest of the protocol: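 Values derive from bidirectional fitting of ELISA-measured MCP1 against DMSO controls. Readings were taken 24 h after dosing human vascular endothelial cells co-cultured with peripheral blood mononuclear cells under superantigen stimulation.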

Read-out in assay [20]: TIMP metallopeptidase inhibitor 2 (TIMP2), TIMP2 (gene 7077)
Kind of assay: BSK_KF3CT_TIMP2: BioMAP Diversity Plus: KF3CT Assay for TIMP metallopeptidase inhibitor 2 (TIMP2) Biomarker Activity (AID 2283071). As to conditions: primary human keratinocytes with fibroblasts; actives raise or lower the signal. A digest of the protocol: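 TIMP-2 measured by ELISA at 24 h in human keratinocyte/fibroblast primary co-cultures exposed to chemicals. Both increases and decreases were fitted against DMSO. Parallel cultures were stained with SRB for total protein as an overt-cytotoxicity check.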

Sequence of Tumor necrosis factor (Homo sapiens) (P01375 whole entry, looked up): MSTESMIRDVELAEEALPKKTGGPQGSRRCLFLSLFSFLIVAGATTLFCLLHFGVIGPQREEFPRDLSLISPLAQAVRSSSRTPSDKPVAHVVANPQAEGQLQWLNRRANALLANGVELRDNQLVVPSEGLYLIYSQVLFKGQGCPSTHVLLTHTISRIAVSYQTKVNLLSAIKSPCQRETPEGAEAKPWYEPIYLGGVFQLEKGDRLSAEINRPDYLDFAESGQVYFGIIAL
Sequence of E-selectin (Homo sapiens) (P16581 whole entry, looked up): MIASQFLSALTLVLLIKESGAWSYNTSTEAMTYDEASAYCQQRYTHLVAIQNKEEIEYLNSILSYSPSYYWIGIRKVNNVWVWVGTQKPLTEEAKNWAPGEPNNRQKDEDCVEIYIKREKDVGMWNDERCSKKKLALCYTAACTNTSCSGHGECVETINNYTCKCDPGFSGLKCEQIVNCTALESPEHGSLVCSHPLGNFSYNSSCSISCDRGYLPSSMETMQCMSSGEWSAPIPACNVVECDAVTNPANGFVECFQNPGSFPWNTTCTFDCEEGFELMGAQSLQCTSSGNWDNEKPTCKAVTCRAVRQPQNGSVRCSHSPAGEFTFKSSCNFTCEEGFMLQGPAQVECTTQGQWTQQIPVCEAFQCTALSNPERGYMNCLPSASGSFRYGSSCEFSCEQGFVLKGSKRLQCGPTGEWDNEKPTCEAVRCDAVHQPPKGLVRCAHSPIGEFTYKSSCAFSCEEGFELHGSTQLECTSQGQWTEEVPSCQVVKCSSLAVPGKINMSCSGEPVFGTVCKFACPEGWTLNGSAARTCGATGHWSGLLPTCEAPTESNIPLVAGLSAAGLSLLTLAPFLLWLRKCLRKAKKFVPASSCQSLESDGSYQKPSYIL

Usually AC50 stands for the concentration giving half of the maximal activity seen. For the compound `COP(=O)(OC)OC=C(Cl)Cl`, the outcome in assay [1], in [2], in [3], in assay [4], in [6] and in assay [7] was inactive. Also, the result in assay [8], in assay [9], in assay [10], in assay [11], in assay [13] and in [16] was inactive. Moreover, the outcome in [17] and in [18] was inactive. Besides, the AC50 in [5] was 27.3 µM (active); in [12] it was 20 µM (active); in [14] it was 4.96 µM (active); in assay [15] it was 30.1 µM (active); in assay [19], 17.5 µM (active).
For `COc1nn(CSP(=S)(OC)OC)c(=O)s1`, the result in assay [1], in assay [2], in assay [3], in assay [4], in assay [5] and in assay [7] was inactive. The result in [8], in assay [9], in assay [10], in assay [12], in [13] and in assay [14] was inactive. Moreover, the result in assay [15], in assay [16], in assay [17], in assay [18] and in [19] was inactive. The AC50 in assay [6] is 4.79 µM (active); in assay [11], 12.6 µM (active).
With `O=C(NC(=O)c1c(F)cccc1F)Nc1ccc(OC(F)(F)C(F)OC(F)(F)F)c(Cl)c1` (configuration not stated), the result in [20], in assay [1], in assay [2], in assay [3], in assay [4] and in assay [5] was inactive. The outcome in [6], in assay [7], in [8], in [9], in [10] and in [11] was inactive. The outcome in assay [12], in assay [13], in assay [14], in [15], in assay [17] and in assay [18] was inactive. Besides, the results for the half-maximal activity concentration (AC50) in assay [16] and in assay [19] were 16.3 µM (active) and 32.2 µM (active), respectively.
For `COc1cc(OC)nc(NC(=O)NS(=O)(=O)c2cc(NC=O)ccc2C(=O)N(C)C)n1`, the result in assay [20], in [1], in assay [2], in assay [3], in assay [4] and in [5] was inactive. The outcome in assay [6], in [7], in assay [8], in [9], in [10] and in assay [11] was inactive. In addition, the outcome in assay [12], in [13], in assay [14], in [15], in assay [16] and in [17] was inactive. The outcome in assay [18] and in assay [19] was inactive.
`COC(=O)c1ccccc1S(=O)(=O)NC(=O)Nc1nc(C)nc(OC)n1`: the outcome in assay [1], in assay [2], in assay [3], in assay [4], in assay [5] and in [6] was inactive. For the same compound, the outcome in assay [7], in assay [8], in [9], in assay [10], in [11] and in assay [12] was inactive. Moreover, the outcome in assay [13], in [14], in assay [15], in assay [16], in assay [17] and in [18] was inactive. Also, the result in assay [19] was inactive.
